What was measured:
Assay type in all cases: functional
Plasmodium falciparum [1] = assay: GSK_TCMDC: Inhibition of Plasmodium falciparum 3D7 in whole red blood cells, using parasite LDH activity as an index of growth. Test compounds present at 2uM
Plasmodium falciparum [2] = assay: GSK_TCMDC: Inhibition of Plasmodium falciparum Dd2 in whole red blood cells, using parasite LDH activity as an index of growth. Test compounds present at 2uM
HepG2 = assay: GSK_TCMDC: Percent inhibition of human HepG2 cell line. Test compounds present at 10uM.

COc1ccc(-c2onc(C(F)(F)F)c2-c2cc3ccccc3o2)c(O)c1
Inhibition (Plasmodium falciparum [1]): 93%
Inhibition (Plasmodium falciparum [2]): 15%
Inhibition (HepG2): 6%

CCCCOc1ccc(CNCCCCCCNCc2ccc(OCCCC)c3ccccc23)c2ccccc12.CS(=O)(=O)O
Inhibition (Plasmodium falciparum [1]): 81%
Inhibition (Plasmodium falciparum [2]): 49%
Inhibition (HepG2): 100%

CC(C)(C)c1ccc(CN2CCC(CNC(=O)c3cc(-c4cccc(F)c4)cs3)C2)cc1.O=C(O)C(F)(F)F (stereo not given)
Inhibition (Plasmodium falciparum [1]): 100%
Inhibition (Plasmodium falciparum [2]): 55%
Inhibition (HepG2): 32%

Cc1cc(N(C)CCCN(C)C)nc(Nc2ccc(Br)cc2)n1
Inhibition (Plasmodium falciparum [1]): 100%
Inhibition (Plasmodium falciparum [2]): 84%
Inhibition (HepG2): 4%

O=C1O[C@H](c2ccccc2)[C@H](c2ccccc2)N(C(=O)OCc2ccccc2)[C@H]1Cc1ccccc1C1CCCC1
Inhibition (Plasmodium falciparum [1]): 97%
Inhibition (Plasmodium falciparum [2]): 0%
Inhibition (HepG2): 56%

CNCCNCc1cccc(-c2ccc(-c3nc4cc(C(F)(F)F)ccc4[nH]3)cc2)c1.O=C(O)C(F)(F)F
Inhibition (Plasmodium falciparum [1]): 100%
Inhibition (Plasmodium falciparum [2]): 92%
Inhibition (HepG2): 21%

Cl.O=C1COc2cc(Cl)c(CNC3CCN(CCc4ccnc5c(F)cc(F)cc45)CC3)nc2N1
Inhibition (Plasmodium falciparum [1]): 98%
Inhibition (Plasmodium falciparum [2]): 49%
Inhibition (HepG2): 96%

Cc1noc(C)c1S(=O)(=O)N(C)Cc1ccc(-c2ccc(Cl)cc2)o1
Inhibition (Plasmodium falciparum [1]): 100%
Inhibition (Plasmodium falciparum [2]): 100%
Inhibition (HepG2): 10%

CCOc1ccc(-c2nonc2NC(=O)CC(C)C)cc1OCC
Inhibition (Plasmodium falciparum [1]): 92%
Inhibition (Plasmodium falciparum [2]): 37%
Inhibition (HepG2): 0%

COc1cc(CCNc2nc(NCc3ccccc3-c3ccccc3)nc(N3CCC(N)CC3)n2)ccc1O.O=C(O)C(F)(F)F
Inhibition (Plasmodium falciparum [1]): 100%
Inhibition (Plasmodium falciparum [2]): 70%
Inhibition (HepG2): 25%

CC(C(=O)N1CCCC1)N1CCN(S(=O)(=O)c2ccc(C(C)(C)C)cc2)CC1 (stereo not given)
Inhibition (Plasmodium falciparum [1]): 98%
Inhibition (Plasmodium falciparum [2]): 86%
Inhibition (HepG2): 4%

CCCCc1cc(=O)oc2cc(C)cc(OCc3ccccc3F)c12
Inhibition (Plasmodium falciparum [1]): 92%
Inhibition (Plasmodium falciparum [2]): 78%
Inhibition (HepG2): 8%

COc1ccc(CCNCc2cc3c(C(C)(C)C)nn(-c4ccc(Cl)cc4)c3[nH]c2=O)cc1OC
Inhibition (Plasmodium falciparum [1]): 100%
Inhibition (Plasmodium falciparum [2]): 99%
Inhibition (HepG2): 13%

O=C(Cn1cnc2c(nnn2Cc2ccccc2F)c1=O)Nc1ccc2c(c1)OCCO2
Inhibition (Plasmodium falciparum [1]): 86%
Inhibition (Plasmodium falciparum [2]): 1%
Inhibition (HepG2): 0%

CCOc1c(CNCCCNc2nc3ccccc3[nH]2)cc(Br)cc1OC.Cl
Inhibition (Plasmodium falciparum [1]): 99%
Inhibition (Plasmodium falciparum [2]): 0%
Inhibition (HepG2): 29%

COc1ccc(S(=O)(=O)NC2CCN(c3ccc(C(F)(F)F)cc3NC(=O)OCC(C)C)CC2)cc1
Inhibition (Plasmodium falciparum [1]): 85%
Inhibition (Plasmodium falciparum [2]): 13%
Inhibition (HepG2): 19%

CC(C)NC(=O)c1cccc(-c2ccc(OCCN3CCCC3c3cc4ccccc4[nH]3)cc2)c1 (stereo not given)
Inhibition (Plasmodium falciparum [1]): 100%
Inhibition (Plasmodium falciparum [2]): 34%
Inhibition (HepG2): 25%

COc1ccc(-c2nc3ccc(C)nc3nc2-c2ccc(OC)cc2)cc1
Inhibition (Plasmodium falciparum [1]): 91%
Inhibition (Plasmodium falciparum [2]): 0%
Inhibition (HepG2): 4%

COc1ccc2[nH]cc(C3CCN(CCCCCNC(=O)c4ccc(-c5ccccc5)cc4)CC3)c2c1
Inhibition (Plasmodium falciparum [1]): 96%
Inhibition (Plasmodium falciparum [2]): 16%
Inhibition (HepG2): 50%

CC(C)(C)c1nn(-c2ccccc2)c2[nH]c(=O)c(CNC3CCCC3)cc12
Inhibition (Plasmodium falciparum [1]): 100%
Inhibition (Plasmodium falciparum [2]): 70%
Inhibition (HepG2): 7%

CCOC(=O)C1CCN(CCCNC(=O)/C(=C/C=C/c2cc3cc(Cl)c(Cl)cc3[nH]2)OC)CC1
Inhibition (Plasmodium falciparum [1]): 87%
Inhibition (Plasmodium falciparum [2]): 78%
Inhibition (HepG2): 23%

CC(=O)C1=NN(c2ccc(Cl)cc2)C(c2cccs2)N1c1ccccc1 (stereo not given)
Inhibition (Plasmodium falciparum [1]): 88%
Inhibition (Plasmodium falciparum [2]): 70%
Inhibition (HepG2): 0%

Cc1cc(-c2ccc(CNC3CCN(C)CC3)cc2)ccc1S(=O)(=O)NCc1ccccc1.O=C(O)C(F)(F)F
Inhibition (Plasmodium falciparum [1]): 100%
Inhibition (Plasmodium falciparum [2]): 97%
Inhibition (HepG2): 52%

Cl.Cn1cnc(-c2ccc3c(c2)CCN(CCC2CCC(NC(=O)/C=C/c4ccc(F)cc4)CC2)CC3)c1 (stereo not given)
Inhibition (Plasmodium falciparum [1]): 90%
Inhibition (Plasmodium falciparum [2]): 18%
Inhibition (HepG2): 26%

COc1cc(C(=O)N2CCOC(CCN3CCC(Cc4ccc(F)cc4)CC3)(c3ccc(Cl)c(Cl)c3)C2)cc(OC)c1OC (stereo not given)
Inhibition (Plasmodium falciparum [1]): 88%
Inhibition (Plasmodium falciparum [2]): 58%
Inhibition (HepG2): 44%

Cc1nc(N)nc(N)c1OCc1ccc(Cl)c(Cl)c1.Cl
Inhibition (Plasmodium falciparum [1]): 97%
Inhibition (Plasmodium falciparum [2]): 5%
Inhibition (HepG2): 14%

NS(=O)(=O)c1ccccc1Nc1nc(Nc2ccc(N3CCOCC3)cc2)nc2c1CCC2.O=CO
Inhibition (Plasmodium falciparum [1]): 96%
Inhibition (Plasmodium falciparum [2]): 99%
Inhibition (HepG2): 21%

CC(C)Cn1c(Sc2ccc(C#N)c([N+](=O)[O-])c2)nnc1-c1ccccc1
Inhibition (Plasmodium falciparum [1]): 83%
Inhibition (Plasmodium falciparum [2]): 12%
Inhibition (HepG2): 17%

CN1CCN(CCCNCc2cccc(-c3ccc(CNCCc4ccccc4)cc3)c2)CC1.O=C(O)C(F)(F)F
Inhibition (Plasmodium falciparum [1]): 100%
Inhibition (Plasmodium falciparum [2]): 20%
Inhibition (HepG2): 36%

CCn1c(-c2nonc2N)nc2c(C#CC(C)(C)O)ncc(OCCNCCc3ccc(OC)cc3)c21.O=C(O)C(F)(F)F
Inhibition (Plasmodium falciparum [1]): 91%
Inhibition (Plasmodium falciparum [2]): 44%
Inhibition (HepG2): 4%

— ChEMBL document CHEMBL1157539, “Thousands of chemical starting points for antimalarial lead identification” (Nature, 2010)
